This is part of a sample that, as a whole, favours compounds with a hit. Of some 83,000 tested, about 20% had one in any assay.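 Interpretation: 100, growth as untreated; towards 0, rising growth inhibition; 0, no net growth; 0 to -100, cell death. Compounds scoring below 10 were considered active.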 Activity calls are given as the source filed them.

This assay deals with HL-60(TB) leukemia. Briefly: NCI-60 one-dose screen, 48 h (100 = growth as untreated, 0 = no growth, -100 = all killed). As to conditions: 10 µM unless noted.
As to `COc1ccc(-c2nc(SCCC(C)C)nc(N/N=C(/C)c3ccc(N)cc3)c2C#N)cc1`, the growth was 83.8% (inactive).

In the case of `CNCCCOc1c(Br)cc(CCNC(=O)/C(Cc2ccc(OC)c(Br)c2)=N/O)cc1Br`, the growth is 21.3% (inactive).

Regarding `O=C(COc1cccc(/C=C2\COc3ccccc3C2=O)c1)c1ccccc1`, the growth is 40.3% (inactive).

Take `O=c1[nH]c(-c2cccc(F)c2)cc2cc(F)ccc12`: the growth was -24.6% (active).

As to `O=C1OCCCCCCCCCC#Cc2ccccc21`, the growth was 88.7% (inactive).

Take `Cn1c(COC(=O)NCCn2ccnc2)nc2c(N3CCOCC3)nc(-c3ccccc3)nc21`: the growth is -37.5% (active).

For the compound `CCCCCCCN(CCCCCCC)C(=N)c1ccnc2ccccc12`, the growth was -64.4% (active).

For the compound `COCCn1cc(-c2nc(-c3cn(CCOC)c4ncccc34)cs2)c2ccccc21`, the growth is 114% (inactive).

As for `CC(=O)OC/C(C)=C\CC(C)COC(C)=O` (stereo not given), the growth was 101% (inactive).

Turning to `COc1cc2c(c(OC)c1OC)C(=O)CC(c1cccc(C(=O)Nc3cccc(Br)c3)c1)O2` (stereo not given), the growth is 91.8% (inactive).

Regarding `O=C(CN1C(=O)/C(=C/c2ccc(Cl)cc2)SC1=S)NCCCN1CCOCC1`, the growth is 98.7% (inactive).

As for `COc1ccc2nc(/C=C/c3ccc(N(C)C)cc3)sc2c1`, the growth is 51.1% (inactive).

Turning to `CCc1ccc(-c2ccc(-n3nc(C)c4c(N)nc(Cc5ccccc5)nc43)cc2)cc1`, the growth was 65% (inactive).

As for `C#CCOc1cccc(-c2ncnc3cc(NC(=O)CCl)ccc23)c1`, the growth is -29.7% (active).

In the case of `O=C(c1ccccc1)c1ccc(N2C(=O)C3C4c5ccccc5C(/C=C/C(=O)c5ccccn5)(c5ccccc54)C3C2=O)cc1` (stereo not given), the growth was 30% (inactive).

As for `CCCCNC(=O)Oc1ccc(/C(=C(/C)Cc2ccc(OC)cc2)c2ccc(OCCN3CCCCCC3)cc2)cc1`, the growth was 33.9% (inactive).

For the compound `Cc1ccc2[nH]c(=O)c3c(c2c1)Oc1ncn2nc(-c4ccco4)nc2c1C3c1ccc(Cl)cc1` (stereo not given), the growth is 96.8% (inactive).

In the case of `C=C1c2c(Cl)ccc(O)c2C(O)=C2C(=O)[C@]3(O)C(O)=C(C(N)=O)C(=O)[C@@H](N(C)C)[C@@H]3[C@@H](O)[C@H]12`, the growth was -24.8% (active).

Take `CC(=O)N1N=C(c2ccc(F)cc2)CC1c1sc(N(C)Cc2ccccc2)nc1Cl` (stereo not given): the growth was 109% (inactive).

For `COc1ccc2sc3c(NCCCNCCO)nc4ccccc4c3c(=O)c2c1`, the growth was 36.5% (inactive).

`NCCNc1nc2ccccc2c2c(=O)c3cc(F)ccc3sc12`: the growth was 62.8% (inactive).

In the case of `CCc1cc2n(n1)-c1ncc(C(=O)OC)cc1Oc1ccccc1-2`, the growth was 105% (inactive).

For the compound `COc1cc(-c2nn(-c3ccc(Br)cc3)cc2C(=O)O)ccc1O`, the growth was 82.8% (inactive).

In the case of `COc1cccc(C2(C)Nc3ccccc3-c3nc4ccccc4n32)c1` (stereo not given), the growth was 89.1% (inactive).

`CO[C@H]1/C=C/O[C@@]2(C)Oc3c(C)c(O)c4c(O)c(c5c(nc6cc(C)ccn65)c4c3C2=O)NC(=O)/C(C)=C\C=C\[C@H](C)[C@H](O)[C@@H](C)C(O)[C@@H](C)[C@H](OC(C)=O)[C@@H]1C` (stereo not given in full): the growth was 102% (inactive).

For `C[C@@H](Oc1cc(-c2cnn(C3CC4(CNC4)C3)c2)cnc1N)c1c(Cl)ccc(F)c1Cl`, the growth was -1.19% (active).

`CCOC(=O)C/C(C)=N\NC(=O)c1ccncc1`: the growth was 99.4% (inactive).

Take `COc1ccc2c(c1)/C(=C\c1sc(=S)[nH]c1O)C(C(=O)O)=N2`: the growth was 101% (inactive).

In the case of `Cc1csc(Nc2nc(-c3cccc(Br)c3)nc(C(Cl)(Cl)Cl)n2)n1`, the growth was 9.61% (active).

Consider `O=C(C(=O)N1CCCCC1)c1ccc(OC2OC(CO)C(O)C(O)C2O)cc1` (stereo not given), for which the growth was 77.8% (inactive).

With `N#C/C(=C\c1ccc(-c2cc(C(F)(F)F)ccc2Cl)o1)c1nc(-c2ccco2)cs1`, the growth was 89.2% (inactive).

Turning to `O=C1c2cc3c(cc2-c2c1c1ccc(F)cc1c(=O)n2C[C@H](O)[C@@H](O)[C@H](O)CO)OCO3`, the growth is -3.71% (active).

As to `CCCOC(=O)N[C@H]1CCc2cc(OC)c(OC)c(OC)c2-c2ccc(SC)c(=O)cc21`, the growth was -39.7% (active).

Regarding `O=c1nc2sc3nc4ccccc4cc3cc-2s1`, the growth was 99% (inactive).

With `C/C(=C(/c1ccc(Cl)cc1)c1ccc(OCCN2CCCCCC2)cc1)c1ccccc1`, the growth was 63.6% (inactive).

In the case of `CCN(CC)CCOc1ccc2c(c1O)C(=O)c1ccccc1C2=O`, the growth was 71.4% (inactive).

Regarding `COc1cc2cc(Oc3ccc(NC(=O)Nc4ccc(Cl)c(C(F)(F)F)c4)cc3)c(C)nc2cc1OC`, the growth is -40.6% (active).

Consider `Cc1ccc(O)c(N2C(=NCc3ccco3)NS(=O)(=O)c3cnccc32)c1`, for which the growth was 114% (inactive).

Regarding `CC1=C/C(=N\N=C2/C=C(C)CC(C)(C)C2)CC(C)(C)C1`, the growth was 84.1% (inactive).

For `O=c1ccc2ccc(OCCN3CCCCC3)cc2o1`, the growth is -28% (active).

(Values after PubChem BioAssay (NCI).)
